Experimental data: PubChem BioAssay (EPA / NIEHS)
“And” between values parts separate entries of the source, which are not always exact repeats. Equal entries are not always repeated. More than one record can exist for a structure, and the calls need not agree. The source made the active and inactive calls. How the source made its calls: active means hit-call score of the fitted dose curve at least 0.9, where 1 is the maximum; inactive means score below 0.9.

Assays:
[1] = read-out: Vascular endothelial growth factor receptor 2 (Homo sapiens) (UniProt P35968); assay: BSK_4H_VEGFRII: BioMAP Diversity Plus: 4H Assay for Vascular endothelial growth factor receptor 2 (VEGFR2) Biomarker Activity (AID 2283031); conditions: primary human endothelial cells (HUVEC); actives raise or lower the signal;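 on AC50: cell-surface VEGFR2 protein level quantified by ELISA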
Summary of the method: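 Primary human umbilical vein endothelial cells (4H system), 24 h exposure; cell-surface VEGFR2 measured by ELISA. Bidirectional fitting versus DMSO; cytotoxicity checked in parallel by SRB total-protein staining.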

[2] = read-out: Vascular cell adhesion molecule 1 (VCAM1), VCAM1 (gene 7412); assay: BSK_4H_VCAM1: BioMAP Diversity Plus: 4H Assay for Vascular cell adhesion molecule 1 (VCAM1) Biomarker Activity (AID 2283033); conditions: primary human endothelial cells (HUVEC); actives raise or lower the signal
Summary of the method: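 Chemicals are added to primary human umbilical vein endothelial cells. After 24 h, VCAM-1 levels are measured by ELISA. Values come from bidirectional fitting referenced to DMSO.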

[3] = read-out: Interferon-gamma inducible Protein 10 (IP10), CXCL10 (gene 3627); assay: BSK_BE3C_IP10: BioMAP Diversity Plus: BE3C Assay for Interferon-gamma inducible Protein 10 (IP10) Biomarker Activity (AID 2283034); conditions: primary human bronchial epithelial cells; actives raise or lower the signal
Summary of the method: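 IP-10 quantified by ELISA serves as the endpoint. Cells: primary human bronchial epithelium, read 24 h after compound addition. Activity is derived by bidirectional fitting with DMSO as negative control.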

[4] = read-out: Monokine induced gamma interferon (MIG), CXCL9 (gene 4283); assay: BSK_BE3C_MIG: BioMAP Diversity Plus: BE3C Assay for Monokine induced gamma interferon (MIG) Biomarker Activity (AID 2283035); conditions: primary human bronchial epithelial cells; actives raise or lower the signal;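 further: MIG protein measured by ELISA in BE3C cultures after 24 h of dosing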
Summary of the method: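 hu bronchial epithelial 1° cells, 24 h cpd; MIG by ELISA; bidirectional fit, DMSO = baseline.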

[5] = read-out: Transforming growth factor beta 1 (TGFb1), TGFB1 (gene 7040); assay: BSK_BE3C_TGFb1: BioMAP Diversity Plus: BE3C Assay for Transforming growth factor beta 1 (TGFb1) Biomarker Activity (AID 2283036); conditions: primary human bronchial epithelial cells; actives raise or lower the signal
Summary of the method: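 Bronchial epithelial primary cells are treated with test chemical, then TGF-b1 is quantified by ELISA after 24 hours. Values derive from bidirectional fitting against DMSO, with cytotoxicity checked by SRB staining in parallel cultures.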

[6] = read-out: Plasminogen activator inhibitor-1 (PAI1), SERPINE1 (gene 5054); assay: BSK_BE3C_PAI1: BioMAP Diversity Plus: BE3C Assay for Plasminogen activator inhibitor-1 (PAI1) Biomarker Activity (AID 2283037); conditions: primary human bronchial epithelial cells; actives raise or lower the signal
Summary of the method: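 Values derive from bidirectional fitting against DMSO baseline of PAI-1 levels, measured by ELISA in human bronchial epithelial cells 24 h after compound addition.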

[7] = read-out: urokinase plasminogen activator (uPA), PLAU (gene 5328); assay: BSK_BE3C_uPA: BioMAP Diversity Plus: BE3C Assay for urokinase plasminogen activator (uPA) Biomarker Activity (AID 2283038); conditions: primary human bronchial epithelial cells; actives raise or lower the signal;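 further: uPA protein level quantified by ELISA in cell cultures; uPA read one day after compound addition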
Summary of the method: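 Primary human bronchial epithelial cells, uPA measured by ELISA 24 h after dosing. Bidirectional change relative to DMSO; cytotoxicity checked in parallel cultures by sulforhodamine B total-protein staining.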

[8] = read-out: Urokinase-type plasminogen activator receptor (uPAR), PLAUR (gene 5329); assay: BSK_BE3C_uPAR: BioMAP Diversity Plus: BE3C Assay for Urokinase-type plasminogen activator receptor (uPAR) Biomarker Activity (AID 2283039); conditions: primary human bronchial epithelial cells; actives raise or lower the signal;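 further: uPAR protein level measured by ELISA on the cells; cells exposed to compound for one day before measurement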
Summary of the method: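 Steps: dose human primary bronchial epithelial cells, incubate 24 h, measure uPAR by ELISA, then fit gain- or loss-of-signal response bidirectionally relative to DMSO.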

[9] = read-out: Interleukin-6 (IL6), IL6 (gene 3569); assay: BSK_CASM3C_IL6: BioMAP Diversity Plus: CASM3C Assay for Interleukin-6 (IL6) Biomarker Activity for (AID 2283040); conditions: primary human coronary artery smooth muscle cells; actives raise or lower the signal
[10] = read-out: Tissue plasminogen activator (tPA), PLAT (gene 5327); assay: BSK_BE3C_tPA: BioMAP Diversity Plus: BE3C Assay for Tissue plasminogen activator (tPA) Biomarker Activity (AID 2283041); conditions: primary human bronchial epithelial cells; actives raise or lower the signal
Summary of the method: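 Gain- or loss-of-signal in tPA, measured by ELISA, derived by bidirectional fitting against DMSO. Cells: human primary bronchial epithelial; read at 24 h after chemical dosing.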

[11] = read-out: Interleukin-8 (IL8), CXCL8 (gene 3576); assay: BSK_CASM3C_IL8: BioMAP Diversity Plus: CASM3C Assay for Interleukin-8 (IL8) Biomarker Activity (AID 2283042); conditions: primary human coronary artery smooth muscle cells; actives raise or lower the signal;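 further: IL-8 protein level quantified by ELISA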
[12] = read-out: Human Leukocyte Antigen - DR isotype (HLADR), HLA-DRA (gene 3122); assay: BSK_CASM3C_HLADR: BioMAP Diversity Plus: CASM3C Assay for Human Leukocyte Antigen - DR isotype (HLADR) Biomarker Activity (AID 2283043); conditions: primary human coronary artery smooth muscle cells; actives raise or lower the signal;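 further: cell-surface HLA-DR protein level quantified by ELISA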
[13] = read-out: Macrophage colony-stimulating factor (MCSF), CSF1 (gene 1435); assay: BSK_CASM3C_MCSF: BioMAP Diversity Plus: CASM3C Assay for Macrophage colony-stimulating factor (MCSF) Biomarker Activity (AID 2283044); conditions: primary human coronary artery smooth muscle cells; actives raise or lower the signal;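 further: M-CSF protein amount quantified by ELISA after 24 h exposure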
[14] = read-out: Low-density lipoprotein receptor (LDLR), LDLR (gene 3949); assay: BSK_CASM3C_LDLR: BioMAP Diversity Plus: CASM3C Assay for Low-density lipoprotein receptor (LDLR) Biomarker Activity (AID 2283045); conditions: primary human coronary artery smooth muscle cells; actives raise or lower the signal;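 further: LDLR protein level on the cell surface quantified by ELISA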
[15] = read-out: Monocyte Chemoattractant Protein-1 (MCP1), CCL2 (gene 6347); assay: BSK_CASM3C_MCP1: BioMAP Diversity Plus: CASM3C Assay for Monocyte Chemoattractant Protein-1 (MCP1) Biomarker Activity (AID 2283046); conditions: primary human coronary artery smooth muscle cells; actives raise or lower the signal;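 further: MCP-1 level quantified by ELISA 24 h after dosing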
[16] = BSK_CASM3C_Proliferation: Cell Proliferation Assessment in the BioMAP Diversity Plus: CASM3C Assay (AID 2283047); conditions: primary human coronary artery smooth muscle cells;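 further: sulforhodamine B total protein stain as relative cell number at 560 nm; sub-confluent cells exposed 48 h before staining; fitted both ways against DMSO so gain or loss of cell number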
[17] = read-out: Monokine induced gamma interferon (MIG), CXCL9 (gene 4283); assay: BSK_CASM3C_MIG: BioMAP Diversity Plus: CASM3C Assay for Monokine induced gamma interferon (MIG) Biomarker Activity (AID 2283048); conditions: primary human coronary artery smooth muscle cells; actives raise or lower the signal;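 further: MIG protein level measured by ELISA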
[18] = read-out: serum amyloid A (SAA), SAA1 (gene 6288); assay: BSK_CASM3C_SAA: BioMAP Diversity Plus: CASM3C Assay for serum amyloid A (SAA) Biomarker Activity (AID 2283049); conditions: primary human coronary artery smooth muscle cells; actives raise or lower the signal;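 further: SAA protein level quantified by ELISA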
[19] = BSK_CASM3C_SRB: Viability Assessment in the BioMAP Diversity Plus: CASM3C Assay (AID 2283050); conditions: primary human coronary artery smooth muscle cells;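 further: total protein by SRB staining as cytotoxicity measure in parallel cultures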
[20] = read-out: Human Leukocyte Antigen - DR isotype (HLADR), HLA-DRA (gene 3122); assay: BSK_BE3C_HLADR: BioMAP Diversity Plus: BE3C Assay for Human Leukocyte Antigen - DR isotype (HLADR) Biomarker Activity (AID 2283032); conditions: primary human bronchial epithelial cells; actives raise or lower the signal
Summary of the method: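 Chemicals are dosed onto BE3C bronchial epithelial cultures of human origin and left 24 h. HLA-DR is then measured by ELISA, and the endpoint is fitted in both directions using DMSO as the activity baseline.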

Measured: AC50

C=C(C)[C@H]1CC=C(C)C(=O)C1
inactive: [1] | [2] | [3] | [4] | [5] | [6] | [7] | [8] | [9] | [10] | [11] | [12] | [13] | [14] | [15] | [16] | [17] | [18] | [19]

CC1(C)C2=CCCC(C)(C)[C@]23CC[C@H]1C3
inactive: [1] | [2] | [4] | [6] | [7] | [8] | [11] | [17]
active: [3] 20 µM | [5] 20 µM | [9] 30.2 µM | [10] 31.5 µM | [12] 20 µM | [13] 32.7 µM | [14] 34.6 µM | [15] 31.3 µM | [16] 30.7 µM | [18] 20 µM | [19] 31.1 µM

CCCCCCCCCCCCCCCC(=O)OC/C=C(C)/C=C/C=C(C)/C=C/C1=C(C)CCCC1(C)C
inactive: [1] | [2] | [3] | [4] | [5] | [6] | [7] | [8] | [9] | [10] | [11] | [12] | [13] | [14] | [15] | [16] | [17] | [18] | [19]

c1ccc2cc(Nc3ccc(Nc4ccc5ccccc5c4)cc3)ccc2c1
inactive: [1] | [20] | [2] | [3] | [4] | [5] | [6] | [7] | [8] | [9] | [10] | [11] | [12] | [13] | [14] | [15] | [16] | [17] | [18] | [19]

COc1cc(Cl)c(OC)cc1N
inactive: [1] | [20] | [2] | [3] | [4] | [5] | [6] | [7] | [8] | [9] | [10] | [11] | [12] | [13] | [14] | [15] | [16] | [17] | [18] | [19]

CCCCOC(=O)CCCCCCCC(=O)OCCCC
inactive: [1] | [2] | [3] | [4] | [5] | [6] | [7] | [8] | [9] | [10] | [11] | [12] | [13] | [14] | [15] | [16] | [17] | [18] | [19]

CCOC(=O)C(C#N)=C(c1ccccc1)c1ccccc1
inactive: [1] | [2] | [3] | [4] | [6] | [7] | [8] | [9] | [10] | [11] | [12] | [13] | [14] | [15] | [17] | [18] | [19]
active: [2] 36.9 µM | [16] 12.8 µM and 3.97 µM

COc1ccc(CCN2CCC(Nc3nc4ccccc4n3Cc3ccc(F)cc3)CC2)cc1
inactive: [1] | [3] | [4] | [5] | [6] | [7] | [8] | [9] | [10] | [11] | [12] | [13] | [15] | [17] | [18] | [19]
active: [2] 0.0041 µM | [14] 1.54 µM | [16] 8.02 µM

CSCCC=O
inactive: [1] | [2] | [3] | [4] | [5] | [6] | [7] | [8] | [9] | [10] | [11] | [12] | [13] | [14] | [15] | [16] | [17] | [18] | [19]

CCCCCC(C=O)=Cc1ccccc1
active: [1] 31.3 µM | [2] 30.5 µM | [3] 30.6 µM | [9] 32 µM | [12] 31 µM | [13] 31.9 µM | [15] 27.5 µM | [16] 30.1 µM | [19] 33.5 µM
inactive: [4] | [5] | [6] | [7] | [8] | [10] | [11] | [14] | [17] | [18]

O=C1c2ccccc2C(=O)c2c(O)ccc(O)c21
inactive: [1] | [2] | [3] | [4] | [5] | [6] | [7] | [8] | [9] | [10] | [11] | [13] | [14] | [15] | [17] | [18] | [19]
active: [12] 4.94 µM | [16] 15 µM

O=C1OC2(c3ccccc31)c1ccc(O)c(Br)c1Oc1c2ccc(O)c1Br
inactive: [3] | [4] | [6] | [7] | [8] | [9] | [11] | [12] | [13] | [14] | [15] | [16] | [17] | [18] | [19]
active: [1] 13.7 µM | [2] 20 µM | [5] 3.97 µM | [10] 20 µM
